Reference: ChEMBL document CHEMBL3988442, “University of Dundee, Small-Polar-MMV Screening Library” (2021)

Target: T1, Methionyl-tRNA synthetase, putative (Leishmania donovani (strain BPK282A1)) (UniProt E9BF75)
T1 sequence (whole entry): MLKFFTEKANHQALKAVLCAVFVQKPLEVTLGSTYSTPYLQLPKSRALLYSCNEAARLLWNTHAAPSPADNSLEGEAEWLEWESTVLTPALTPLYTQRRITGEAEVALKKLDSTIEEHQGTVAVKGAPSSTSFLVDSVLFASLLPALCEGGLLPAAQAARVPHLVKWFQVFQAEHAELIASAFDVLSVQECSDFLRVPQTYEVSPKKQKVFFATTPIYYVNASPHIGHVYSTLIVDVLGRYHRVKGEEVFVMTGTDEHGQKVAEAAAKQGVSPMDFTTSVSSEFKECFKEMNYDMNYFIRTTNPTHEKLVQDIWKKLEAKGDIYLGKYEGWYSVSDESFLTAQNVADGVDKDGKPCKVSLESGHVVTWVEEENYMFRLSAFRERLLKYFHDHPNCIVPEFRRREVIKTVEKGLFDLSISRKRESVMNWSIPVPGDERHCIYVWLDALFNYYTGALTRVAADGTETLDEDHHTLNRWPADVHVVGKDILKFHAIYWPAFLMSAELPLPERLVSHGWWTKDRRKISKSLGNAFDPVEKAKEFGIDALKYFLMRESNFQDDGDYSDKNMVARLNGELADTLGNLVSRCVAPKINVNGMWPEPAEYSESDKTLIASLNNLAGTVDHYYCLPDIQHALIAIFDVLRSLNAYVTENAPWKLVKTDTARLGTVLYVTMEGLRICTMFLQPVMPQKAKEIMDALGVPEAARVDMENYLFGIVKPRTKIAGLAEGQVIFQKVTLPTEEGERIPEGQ
Experiment: Leishmania donovani Methionine tRNA synthetase (LdMetRS):v7. Dose response assay
Type: functional
Design: conc 80 nM, time 150 minutes

With COc1ccncc1NC(=O)N1CCOc2ccccc21 the PXC50 (MAX_EFFECT 6.037735849) was < 4.
With CCc1nc(NCCO)c2c3c(sc2n1)CCC3 the PXC50 (MAX_EFFECT 3.274559194) was < 4 and the PXC50 (MAX_EFFECT 5.852417303) was < 4.
With CCNc1cc(-c2ccccn2)nc(Nc2ccc(F)cc2)n1 the PXC50 (MAX_EFFECT 11.72707889) was < 4 and the PXC50 (MAX_EFFECT 12.21532091) was < 4.
For FC(F)(F)c1nc(N2CCOCC2)nc2c1CCCCC2, the PXC50 (MAX_EFFECT 7.808564232) was < 4 and the PXC50 (MAX_EFFECT 8.396946565) was < 4.
With CS(=O)(=O)N1CCN(c2ccc3ccc(C(=O)N4CCCC4)cn23)CC1 the PXC50 (BOTTOM 0.156945579, HILLSLOPE 1.857683392, MAX_EFFECT 58.30188679, TOP 61.51792395) was 4.86 and the PXC50 (BOTTOM 4.583304472, HILLSLOPE 3.359740299, MAX_EFFECT 56.16438356, TOP 53.05051886) was 4.95.
In the case of Clc1cc(Cl)cc(CNCc2c[nH]cn2)c1, the PXC50 (MAX_EFFECT 24.66539197) is reported as < 2.7.
C[C@H](CO)Nc1nccc(Cl)n1 was tested, and the PXC50 (MAX_EFFECT 4.672897196) was < 4.
O=C(CO)N1CCC(F)(F)C2(CCN(c3ccccc3)C2)C1 (centres undefined) was tested, and the PXC50 (MAX_EFFECT 15.37037037) was < 4 and the PXC50 (MAX_EFFECT 18.30985915) was < 4.
With Clc1cc(Cl)cc(CNCC2CCOCC2)c1 the PXC50 (MAX_EFFECT 17.78202677) was < 2.7.
COCCNc1nc(-c2cccnc2)nc2sc3c(c12)CCCC3 was tested, and the PXC50 (MAX_EFFECT 11.84210526) was < 4 and the PXC50 (MAX_EFFECT 12.5) was < 4.
In the case of C[C@H](CO)Nc1ccnc(Cl)n1, the PXC50 (MAX_EFFECT 5.046728972) is reported as < 4.
For COc1cc(C(=O)NC2CCCC2)cn2c(N3CCN(S(C)(=O)=O)CC3)ccc12, the PXC50 (BOTTOM 3.193013855, HILLSLOPE 0.707285439, MAX_EFFECT 58.33333333, TOP 100.0) was 4.17 and the PXC50 (BOTTOM -2.394752883, HILLSLOPE 0.813527414, MAX_EFFECT 65.35087719, TOP 100.0) was 4.43.
For Cc1nc(N2CCN(c3ncccn3)CC2)c2c3c(sc2n1)CCCC3, the PXC50 (MAX_EFFECT 19.78609626) was < 4 and the PXC50 (MAX_EFFECT 20.21857923) was < 4.
For CC(O)c1ccc(Cl)cc1Cl (centres undefined), the PXC50 (MAX_EFFECT 7.559395248) was < 3 and the PXC50 (MAX_EFFECT 15.39923954) was < 3.
Work on O=C(NC1CCCC1)c1ccc2ccc(N3CCOCC3)n2c1 yielded a PXC50 (BOTTOM 3.55073469, HILLSLOPE 1.692539638, MAX_EFFECT 59.05660377, TOP 61.76844647) of 4.9 and a PXC50 (BOTTOM 4.599152337, HILLSLOPE 2.687600256, MAX_EFFECT 55.70776256, TOP 54.83275802) of 4.96.
Work on O=c1cc(NCCCNCc2c[nH]c3ccc(Br)cc23)[nH]c2ccccc12 yielded a PXC50 (BOTTOM 0.0, HILLSLOPE 1.551467474, MAX_EFFECT 106.0606061, TOP 104.4534441) of 5.79 and a PXC50 (BOTTOM 0.546192845, HILLSLOPE 1.22385612, MAX_EFFECT 106.0465116, TOP 107.4209254) of 5.79.
With N[C@@H]1CCOc2c(Cl)cc(Cl)cc21 the PXC50 (MAX_EFFECT 3.676470588) was < 2.7 and the PXC50 (MAX_EFFECT 16.70480549) was < 2.7.
In the case of CCOC(=O)N1CCN(c2nc(C)nc3sc4c(c23)CCCC4)CC1, the PXC50 (MAX_EFFECT 14.58333333) is reported as < 4 and the PXC50 (MAX_EFFECT 16.22807018) is reported as < 4.
CCNC(=O)C1CCCN(c2nc(C)nc3sc4c(c23)CCC4)C1 (centres undefined) was tested, and the PXC50 (MAX_EFFECT 7.25388601) was < 4 and the PXC50 (MAX_EFFECT 9.574468085) was < 4.
COCCNc1nc(-n2nc(C)cc2C)nc2sc3c(c12)CCCC3 showed a PXC50 (BOTTOM 1.301145561, HILLSLOPE 1.464534306, MAX_EFFECT 52.38095238, TOP 100.0) of 4.33 and a PXC50 (BOTTOM -0.0791, HILLSLOPE 1.372664479, MAX_EFFECT 81.02766798, TOP 100.0) of 4.48.
Oc1ccccc1-c1nc(Nc2ccccc2Cl)c2ccccc2n1 was tested, and the PXC50 (MAX_EFFECT 30.74074074) was < 4.
For COCCNc1ccc2ncc(-c3ccc4onc(N)c4c3)n2n1, the PXC50 (MAX_EFFECT 3.125) was < 4 and the PXC50 (MAX_EFFECT 3.947368421) was < 4.
COc1ccc(-c2cc(C(F)(F)F)nc(N3CCCC3)n2)cc1 was tested, and the PXC50 (MAX_EFFECT 5.85106383) was < 4 and the PXC50 (MAX_EFFECT 7.772020725) was < 4.
Cc1nc(N2CCN(CCO)CC2)c2c(-c3cccs3)csc2n1 was tested, and the PXC50 (MAX_EFFECT 9.693877551) was < 4 and the PXC50 (MAX_EFFECT 12.37373737) was < 4.
In the case of Cc1cc(C(F)(F)F)nc(NCCc2ccccc2)n1, the PXC50 (MAX_EFFECT 6.557377049) is reported as < 4 and the PXC50 (MAX_EFFECT 10.16042781) is reported as < 4.
In the case of CCc1nc(NCCCN(C)C)c2c3c(sc2n1)CCC3, the PXC50 (MAX_EFFECT 11.05527638) is reported as < 4 and the PXC50 (MAX_EFFECT 11.54791155) is reported as < 4.
Compound CS(=O)(=O)N1CCN(c2ccc3ccc(C(=O)NCC4CC4)cn23)CC1 has a PXC50 (BOTTOM 3.917889821, HILLSLOPE 2.161741125, MAX_EFFECT 61.66007905, TOP 61.91262666) of 4.97 and a PXC50 (BOTTOM -0.968460018, HILLSLOPE 1.661925269, MAX_EFFECT 62.22222222, TOP 66.45309128) of 4.79.
With CCc1nc(N2CCC(C(=O)O)CC2)c2c3c(sc2n1)CCC3 the PXC50 (MAX_EFFECT 11.47540984) was < 4 and the PXC50 (MAX_EFFECT 12.29946524) was < 4.
Cc1sc2nc(-c3cccnc3)nc(NCCOCCO)c2c1C was tested, and the PXC50 (MAX_EFFECT 9.042553191) was < 4 and the PXC50 (MAX_EFFECT 9.844559585) was < 4.
With CCNc1nc(-c2ccc(C)cc2)cc(C(F)(F)F)n1 the PXC50 (MAX_EFFECT 4.797979798) was < 4 and the PXC50 (MAX_EFFECT 5.102040816) was < 4.
For Cc1ccc(-c2cc(C(F)(F)F)nc(N3CCOCC3)n2)s1, the PXC50 (MAX_EFFECT 10.18276762) was < 4 and the PXC50 (MAX_EFFECT 14.09921671) was < 4.
In the case of FC1(F)CCN(Cc2ccncc2)CC12CCN(c1cnccn1)C2 (centres undefined), the PXC50 (MAX_EFFECT 2.721088435) is reported as < 4 and the PXC50 (MAX_EFFECT 15.70093458) is reported as < 4.
For Cn1ncc2c(NCCO)nc(NCC3CCCO3)nc21 (centres undefined), the PXC50 (MAX_EFFECT 7.969639469) was < 4.
For Cc1nc(NC(C(=O)O)C(C)C)c2c(C)c(C)sc2n1 (centres undefined), the PXC50 (MAX_EFFECT 8.0) was < 4 and the PXC50 (MAX_EFFECT 9.523809524) was < 4.
CS(=O)(=O)N1CCN(c2ccc3ccc(C(=O)NC4Cc5ccccc5C4)cn23)CC1 was tested, and the PXC50 (BOTTOM 1.298239116, HILLSLOPE 2.724135748, MAX_EFFECT 51.19617225, TOP 47.98570818) was 5.08 and the PXC50 (BOTTOM 7.56395186, HILLSLOPE 1.844448201, MAX_EFFECT 55.57586837, TOP 59.35407924) was 4.75.
In the case of CCCN(CCOC)c1nc(C)nc2sccc12, the PXC50 (MAX_EFFECT 12.79373368) is reported as < 4 and the PXC50 (MAX_EFFECT 15.14360313) is reported as < 4.
With CC(C)(C)c1nc(NCCO)c2c3c(sc2n1)CCCC3 the PXC50 (MAX_EFFECT 6.632653061) was < 4 and the PXC50 (MAX_EFFECT 7.323232323) was < 4.
With COc1ccc(C(=O)[C@H]2C[C@@H]2CN(Cc2ccccn2)Cc2ccccn2)cc1 the PXC50 (MAX_EFFECT 11.1627907) was < 4 and the PXC50 (MAX_EFFECT 16.55011655) was < 4.
With Cc1nc(N2CCc3ccccc3C2)c2c3c(sc2n1)CCC3 the PXC50 (BOTTOM 1.539204696, HILLSLOPE 1.85727021, MAX_EFFECT 61.30653266, TOP 67.5568533) was 4.58 and the PXC50 (BOTTOM -2.995522408, HILLSLOPE 1.216214635, MAX_EFFECT 78.37837838, TOP 108.7860492) was 4.36.
In the case of CS(=O)(=O)N1CCN(c2ccc3cnc(C(=O)NC4CCCC4)cn23)CC1, the PXC50 (MAX_EFFECT 8.333333333) is reported as < 4 and the PXC50 (MAX_EFFECT 13.54166667) is reported as < 4.
With Cn1ccnc1CN1CCC(F)(F)C2(CCN(c3cnccn3)C2)C1 (centres undefined) the PXC50 (MAX_EFFECT 2.816901408) was < 4 and the PXC50 (MAX_EFFECT 9.074074074) was < 4.
With COc1cccc(-c2cc(C(F)(F)F)nc(N3CCOCC3)n2)c1 the PXC50 (MAX_EFFECT 8.510638298) was < 4 and the PXC50 (MAX_EFFECT 10.3626943) was < 4.
With Fc1cccc(OC[C@@H]2CNCCO2)c1Oc1ccc(Cl)cc1 the PXC50 (MAX_EFFECT 6.609808102) was < 4 and the PXC50 (MAX_EFFECT 8.902691511) was < 4.
In the case of O=C(NCC1CCCCC1)c1cc(=O)c2cc[nH]c(=O)c2o1, the PXC50 (MAX_EFFECT 5.901116427) is reported as < 4 and the PXC50 (MAX_EFFECT 6.333973129) is reported as < 4.
In the case of Cc1nc(NC(CC(C)C)C(=O)O)c2c3c(sc2n1)CCCC3 (centres undefined), the PXC50 (MAX_EFFECT 16.83673469) is reported as < 4 and the PXC50 (MAX_EFFECT 16.91919192) is reported as < 4.
With Cc1cc(C(F)(F)F)nc(N2CCN(Cc3nccn3C)CC2)n1 the PXC50 (MAX_EFFECT 3.571428571) was < 4 and the PXC50 (MAX_EFFECT 6.313131313) was < 4.
In the case of CC(C)C[C@@H](N)COc1cccc(F)c1Oc1cccc(Cl)c1, the PXC50 (BOTTOM 1.372222408, HILLSLOPE 1.087653332, MAX_EFFECT 50.72463768, TOP 100.0) is reported as 4.03 and the PXC50 (BOTTOM -0.306407193, HILLSLOPE 1.563618531, MAX_EFFECT 56.92963753, TOP 100.0) is reported as 4.11.
CC(C)(CN)COc1cccc(F)c1Oc1ccc(Cl)cc1 was tested, and the PXC50 (MAX_EFFECT 16.84434968) was < 4 and the PXC50 (MAX_EFFECT 20.08281573) was < 4.
